For test [1], the system named is Human papillomavirus type 1a protein E7 (residues 44-93). The test is described as follows: small molecules binding HPV E7 44-93 – biochemical, small-molecule microarray, residues 44-93, 635 nm fluorescence, primary screen (AID 1108).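 Also: E7 fragment applied at 1 µg/mL in TBST for 1 h at 4 C; score combines spot fluorescence with its signal to noise ratio.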 To be noted: fluorescence 635 nm, higher = more signal.
The nature of test [2]: hepatitis C replication reporter changes, two-sided – Huh7 cells, luciferase reporter, HCV replication inhibitor project, primary screen (AID 1109).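 Also: huh7 hepatoma cells harbouring a luciferase neomycin HCV replicon reporter; luciferase luminescence as measure of HCV replicon replication; test concentration not given here.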 To be noted: Huh7 HCV replicon luciferase reporter, 48 h; higher = more signal.
In test [3] the target is Left-right determination factor 2 (Homo sapiens) (UniProt O00292). Kind of test: small molecules binding LEFTY2 protein – biochemical, small-molecule microarray, 635 nm fluorescence scan, primary screen (AID 1110). The following applies: higher = more signal.
The target of test [4] is Calmodulin-1 (Homo sapiens) (UniProt P0DP23). Kind of test: small molecules binding calmodulin-1 with EGTA – biochemical, small-molecule microarray, Cy5-labelled CALM1, profiling panel (AID 1111).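 Also: labelled calmodulin applied in Tris saline Tween buffer holding calcium plus EGTA and DTT.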 The following applies: Cy5-CALM1 binding fluorescence, higher = more signal.
For test [5] the target is unchanged. Kind of test: small molecules binding Ca-loaded calmodulin-1 – biochemical, small-molecule microarray, Cy5-labelled CALM1, plus calcium, artefact control for SMM control-protein annotation, profiling panel (AID 1112).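 Also: score merges spot fluorescence with signal to noise from triplicate slides.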 To be noted: Cy5-CALM1 binding fluorescence, higher = more signal.
A short description of test [6]: probe aWnt5a binding to arrayed compounds – biochemical, biotinylated probe, 635/667 nm fluorescence, primary screen (AID 1113).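 Also: score merges 667 nm fluorescence intensity with signal-to-noise per printed feature.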 To be noted: small-molecule microarray, higher = more signal.
Test [7] in a line: probe aShh binding to arrayed compounds – biochemical, biotinylated probe, 635/667 nm fluorescence, primary screen (AID 1114).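 Also: probe is biotin-labelled aShh protein from a stem cell growth factor screen; measures binding of labelled protein to compounds printed on the slide; score merges feature fluorescence at 667 nm with signal-to-noise.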 To be noted: small-molecule microarray, higher = more signal.
Test [8] in a line: probe aNog binding to arrayed compounds – biochemical, biotinylated probe, 635/667 nm fluorescence, primary screen (AID 1115).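 Also: probe is biotinylated aNog protein used at 0.15 µg/mL for 1 h at 4 C; z-score combines 667 nm fluorescence of each spot with its signal to noise.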 To be noted: small-molecule microarray, higher = more signal.
The target in test [9] is Torsin-1A-interacting protein 1 (Homo sapiens) (UniProt Q5JTV8). The test is described as follows: compound microarray binding of lysate hLAP1 – cell lysate, small-molecule microarray, COS7 lysate, 635/667 nm fluorescence, primary screen (AID 1116). The following applies: 635 nm fluorescence, higher = more signal.
Test [10] addresses Alpha-bungarotoxin (Bungarus multicinctus) (UniProt P60615). Kind of test: compounds binding labelled alpha-BTX control protein – biochemical, small-molecule microarray, Alexa647 label, 635/667 nm fluorescence, artefact control for SMM control protein annotation, profiling panel (AID 1117). The following applies: alpha-BTX-A647 binding fluorescence, higher = more signal.
The target in a further test is Albumin (Bos taurus) (UniProt P02769). The test is described as follows: compounds binding labelled BSA control protein – biochemical, small-molecule microarray, Alexa647 label, 635/667 nm fluorescence, artefact control for SMM control protein annotation, profiling panel (AID 1118).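 Also: score merges 667 nm emission intensity and signal-to-noise per printed compound spot.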 The following applies: BSA-A647 binding, fluorescence 635 nm, higher = more signal.
A short description of test [11]: probe aXIP binding to arrayed compounds – biochemical, NeuroSMM set, 635/667 nm fluorescence, primary screen (AID 1119).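 Also: probe is the protein aXip251-270 applied at 1 µg/mL to compound-printed slides; binding of probe to printed compounds measured as 667 nm fluorescence plus signal to noise.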 To be noted: small-molecule microarray, higher = more signal, called active from +8 up or from −8 down.
Test [12] in a line: probe aNOTCH3 binding on compound microarray – biochemical, small-molecule microarray, 635/667 nm fluorescence, primary screen (AID 1120).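 Also: probe is a biotin-tagged antibody raised against NOTCH3 rather than NOTCH3 protein; score merges spot fluorescence near 667 nm with spot signal to noise.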 The following applies: higher = more signal.
Test [13] is described as follows: probe aNOTCH2 binding on compound microarray – biochemical, small-molecule microarray, 635/667 nm fluorescence, primary screen (AID 1121).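 Also: score merges feature fluorescence read at 667 nm with its signal to noise.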 To be noted: higher = more signal.
Test [14] concerns the target Carbonic anhydrase 2 (Homo sapiens) (UniProt P00918). The test is described as follows: compounds binding carbonic anhydrase 2 – biochemical, small-molecule microarray, Alexa647-labelled CAII, profiling panel (AID 1122). To be noted: CAII-A647 binding fluorescence, higher = more signal.
The nature of test [15]: COS7 lysate on small-molecule microarray, probe aHis, 635 nm (AID 1123).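 Also: z-score combines 667nm fluorescence intensity with signal-to-noise per printed compound spot.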 To be noted: COS7 cell lysate, fluorescence, higher = more signal.
The nature of test [16]: probe aLAP1 signal on lysate-treated microarray – cell lysate, small-molecule microarray, COS7 lysate, primary screen (AID 1124).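 Also: lysate comes from COS7 cells expressing LAP1 and is applied at 0.3 µg/mL; score merges spot fluorescence near 667 nm with signal-to-noise over triplicate slides.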 To be noted: probe aLAP1, fluorescence, higher = more signal.
The test system of the next test is Sam68 (KHDRBS1). Kind of test: compounds binding KHDRBS1 protein – biochemical, small-molecule microarray, 635 nm fluorescence, primary screen (AID 1125).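 Also: score merges 667 nm channel intensity with signal to noise over triplicate slides.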 The following applies: higher = more signal.
Test [17] relates to Chordin-like protein 2 (CHRDL2). Kind of test: compounds binding chordin-like 2 – biochemical, small-molecule microarray, 635 nm fluorescence, primary screen (AID 1126).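 Also: printed compound slides probed with Chrdl2 protein at 4 µg/mL for 1 h at 4 C; score merges 667 nm emission intensity with signal to noise over three replicate slides.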 To be noted: fluorescence 635 nm, higher = more signal.
Test [18] addresses Concanavalin-A (Canavalia ensiformis) (UniProt P02866). The test is described as follows: compounds binding concanavalin A lectin – biochemical, small-molecule microarray, Alexa647 label, 635 nm, artefact control for SMM control protein annotation, primary screen (AID 1127).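 Also: z combines 667 nm emission intensity with signal-to-noise across three replicate slides.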 To be noted: ConA-A647 binding fluorescence, higher = more signal.

We go through six compounds from PubChem BioAssay.

Each structure is given as a SMILES string. The source made the active and inactive calls.

Chain of Alpha-bungarotoxin (Bungarus multicinctus) (P60615 whole entry, looked up): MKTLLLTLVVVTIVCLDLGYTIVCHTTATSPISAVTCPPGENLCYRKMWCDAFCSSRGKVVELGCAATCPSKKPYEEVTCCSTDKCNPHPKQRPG
Chain of Albumin (Bos taurus) (P02769 whole entry, looked up): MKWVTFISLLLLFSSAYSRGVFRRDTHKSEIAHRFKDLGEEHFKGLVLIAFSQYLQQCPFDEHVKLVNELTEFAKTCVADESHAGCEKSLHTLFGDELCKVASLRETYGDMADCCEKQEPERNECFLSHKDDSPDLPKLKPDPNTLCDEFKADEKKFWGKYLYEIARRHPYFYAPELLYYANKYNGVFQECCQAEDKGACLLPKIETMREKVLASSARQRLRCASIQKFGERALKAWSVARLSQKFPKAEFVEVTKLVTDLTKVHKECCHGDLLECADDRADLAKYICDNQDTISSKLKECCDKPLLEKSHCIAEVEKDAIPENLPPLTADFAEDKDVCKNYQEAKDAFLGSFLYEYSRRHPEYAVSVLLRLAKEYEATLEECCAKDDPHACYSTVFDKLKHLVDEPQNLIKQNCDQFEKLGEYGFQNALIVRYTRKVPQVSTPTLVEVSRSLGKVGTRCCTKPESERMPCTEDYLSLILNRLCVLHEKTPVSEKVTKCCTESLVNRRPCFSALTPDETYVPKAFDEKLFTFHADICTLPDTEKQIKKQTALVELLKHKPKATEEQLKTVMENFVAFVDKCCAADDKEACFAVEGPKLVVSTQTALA
Chain of Concanavalin-A (Canavalia ensiformis) (P02866 whole entry, looked up): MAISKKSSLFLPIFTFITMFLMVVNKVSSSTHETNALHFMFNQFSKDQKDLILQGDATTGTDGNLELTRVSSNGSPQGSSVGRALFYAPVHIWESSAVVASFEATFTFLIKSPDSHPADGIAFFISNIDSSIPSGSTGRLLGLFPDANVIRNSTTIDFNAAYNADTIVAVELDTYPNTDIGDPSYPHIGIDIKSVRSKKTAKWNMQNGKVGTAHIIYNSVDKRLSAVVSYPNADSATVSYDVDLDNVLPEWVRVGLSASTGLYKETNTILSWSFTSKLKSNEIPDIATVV
Chain of Torsin-1A-interacting protein 1 (Homo sapiens) (Q5JTV8 whole entry, looked up): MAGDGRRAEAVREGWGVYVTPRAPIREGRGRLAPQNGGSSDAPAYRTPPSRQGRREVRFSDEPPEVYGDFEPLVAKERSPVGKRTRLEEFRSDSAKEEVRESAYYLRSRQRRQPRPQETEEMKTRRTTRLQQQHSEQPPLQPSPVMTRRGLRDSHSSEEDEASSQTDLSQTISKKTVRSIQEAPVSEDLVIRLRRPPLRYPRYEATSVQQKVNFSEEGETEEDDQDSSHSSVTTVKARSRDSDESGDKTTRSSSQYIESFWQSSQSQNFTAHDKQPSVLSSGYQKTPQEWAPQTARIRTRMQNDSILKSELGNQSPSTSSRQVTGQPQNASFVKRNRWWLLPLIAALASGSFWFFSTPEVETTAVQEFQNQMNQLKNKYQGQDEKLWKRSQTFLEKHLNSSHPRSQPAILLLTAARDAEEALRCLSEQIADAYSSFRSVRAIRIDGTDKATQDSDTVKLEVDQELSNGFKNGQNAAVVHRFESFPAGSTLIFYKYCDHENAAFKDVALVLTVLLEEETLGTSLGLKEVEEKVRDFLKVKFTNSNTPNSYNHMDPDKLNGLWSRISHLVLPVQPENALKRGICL
Chain of Left-right determination factor 2 (Homo sapiens) (O00292 whole entry, looked up): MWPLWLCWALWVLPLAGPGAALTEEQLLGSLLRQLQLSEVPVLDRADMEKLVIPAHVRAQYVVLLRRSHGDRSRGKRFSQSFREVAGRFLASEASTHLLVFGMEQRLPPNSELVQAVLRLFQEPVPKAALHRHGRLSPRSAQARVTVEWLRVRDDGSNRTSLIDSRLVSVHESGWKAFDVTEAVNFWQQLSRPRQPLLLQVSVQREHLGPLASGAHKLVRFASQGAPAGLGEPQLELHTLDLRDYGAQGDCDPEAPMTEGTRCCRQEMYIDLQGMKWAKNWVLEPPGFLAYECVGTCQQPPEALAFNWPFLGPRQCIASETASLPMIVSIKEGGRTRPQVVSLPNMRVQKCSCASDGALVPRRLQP

In the case of `CC(=O)OC[C@H]1O[C@H](CCON=C(C)C)C=C[C@@H]1OC(C)=O`, the composite z-score was -0.306 in test [1]; 0.304 in test [3]; -0.42 in test [4]; -0.268 in [5]; -0.152 in test [6]; -0.0769 in test [7]. Also, the composite z-score was -0.324 in test [8]; 0.3 in test [9]; 0.501 in [10]; 0.123 in the test with Albumin (Bos taurus); -0.0362 in test [12]; -0.0651 in test [13]. The composite z-score in [14] was -0.177; in test [15] it was -0.308; in test [16], -0.0375; in the test on Sam68 (KHDRBS1), -0.406; in [17] it was 0.445; in test [18], 0.186. In [2], the z-score was -0.684. Moreover, the composite Z-score in test [11] is -0.0706 (inactive).
With `C[C@@H](c1ccccc1)N1C(=O)[C@H]2[C@H]3[C@H](O)[C@H](O)CC(=NOCc4ccccc4)[C@@H]3CC[C@H]2C1=O`, the composite z-score in test [1] was -0.233; in test [3] it was 0.11; in test [4] it was -0.38; in [5] it was -0.0198; in test [6] it was 0.0061; in [7], -0.276. Moreover, the composite z-score in test [8] is 0.593; in test [9], 0.348; in [10] it was 0.993; with Albumin (Bos taurus) it was 0.758; in test [12] it was -0.0055; in test [13] it was -0.0467. Further, the composite z-score was -0.247 in test [14]; 0.043 in [15]; 0.017 in test [16]; -0.105 with Sam68 (KHDRBS1); 0.823 in [17]; -0.577 in test [18]. In test [2], this compound came in with a z-score of -0.701. Moreover, the composite Z-score in test [11] was 0.081 (inactive).
On to `C[C@@H]1CC[C@H]2C(=O)OC(CN3C(=O)c4ccccc4C3=O)CN2[C@H]1c1ccc(Br)cc1` (stereo not given in full), for which the composite z-score in test [1] is 0.901; in test [3], 0.113; in test [4] it was 1.53; in [5], 0.772; in test [6], -0.091; in test [7], 0.111. The composite z-score in [8] was 0.243; in test [9], 0.419; in test [10] it was 0.666; in the test with Albumin (Bos taurus), 0.808; in test [12], -0.0984; in test [13], 0.178. The composite z-score in test [14] was 0.305; in test [15], 0.787; in test [16] it was 0.376; in the test on Sam68 (KHDRBS1), 0.438; in test [17], 0.333; in test [18], 0.781. The z-score in [2] was found to be 0.302. In test [11], the composite Z-score was 0.372 (inactive).
With `COC(=O)[C@H](C)NC(=O)CCC1CC(OC(=O)NCc2ccc3c(c2)OCO3)CC2(CCCC(COC(=O)NCCCN3CCCC3=O)O2)O1` (stereo not given in full), the composite z-score in [1] was 1.32; in test [3], 0.849; in test [4], 0.924; in test [5] it was -0.151; in test [6], -0.0644; in test [7] it was -0.186. Further, the composite z-score in test [8] is 0.0215; in [9], 0.286; in [10], 0.88; in the test with Albumin (Bos taurus), 0.328; in test [12] it was 0.186; in test [13] it was -0.293. Further, the composite z-score worked out at 0.167 in test [14]; 0.639 in test [15]; 0.261 in test [16]; 1.26 in the test on Sam68 (KHDRBS1); 0.826 in test [17]; 0.872 in [18]. Moreover, in [2], the z-score was -1.87. The composite Z-score in test [11] is 0.3 (inactive).
Take `CC(C)=NO[C@H](C)c1cn([C@@H]2COC[C@H]2O)nn1`: the composite z-score was 0.427 in [1]; 0.48 in test [3]; -0.312 in test [4]; -0.956 in test [5]; -0.169 in test [6]; -0.138 in test [7]. Moreover, the composite z-score in test [8] was -0.216; in [9], 0.26; in test [10] it was 0.159; with Albumin (Bos taurus), 0.392; in [12], 0.0694; in [13], -0.147. Further, the composite z-score in test [14] amounted to 0.0793; in test [15] it was 0.0027; in test [16] it was 0.191; with Sam68 (KHDRBS1), 0.317; in test [17] it was 0.655; in test [18] it was 0.139. Also, the z-score in test [2] was 0.78. Besides, the composite Z-score in test [11] was -0.679 (inactive).
As for `O=C1C[C@@H](O)[C@@H](O)[C@@H]2[C@@H]3C(=O)N(Cc4ccccc4)C(=O)[C@@H]3CC[C@H]12`, the composite z-score in [1] is -0.234; in test [3], 0.804; in test [4], 0.0302; in [5] it was -0.344; in test [6], -0.0869; in test [7] it was -0.138. The composite z-score in test [8] is 0.0369; in [9], 0.432; in test [10] it was 0.848; with Albumin (Bos taurus), -0.0028; in [12] it was 0.111; in test [13], -0.107. Also, the composite z-score is 0.213 in test [14]; -0.0842 in test [15]; 0.23 in test [16]; 0.184 in the test on Sam68 (KHDRBS1); 0.415 in test [17]; 0.941 in test [18]. In [2], this compound came in with a z-score of -0.0156. The composite Z-score in test [11] is -0.082 (inactive).
